# Measured values reported in ChEMBL document CHEMBL3988442, “University of Dundee, Small-Polar-MMV Screening Library” (2021).
# For some assays here: Measured potencies and affinities stand elsewhere.
# Legend:
# Set-up in all cases: scale not given: direction of the effect not stated beside the values
# [1] = target: Protein translocase subunit SecA (Escherichia coli (strain K12)) (UniProt P10408); assay: Assay to Identify E. coli SecA ATPase Inhibitors; assay type: functional; conditions: 30 µM
# Sequence of Protein translocase subunit SecA (Escherichia coli (strain K12)) (P10408 whole entry): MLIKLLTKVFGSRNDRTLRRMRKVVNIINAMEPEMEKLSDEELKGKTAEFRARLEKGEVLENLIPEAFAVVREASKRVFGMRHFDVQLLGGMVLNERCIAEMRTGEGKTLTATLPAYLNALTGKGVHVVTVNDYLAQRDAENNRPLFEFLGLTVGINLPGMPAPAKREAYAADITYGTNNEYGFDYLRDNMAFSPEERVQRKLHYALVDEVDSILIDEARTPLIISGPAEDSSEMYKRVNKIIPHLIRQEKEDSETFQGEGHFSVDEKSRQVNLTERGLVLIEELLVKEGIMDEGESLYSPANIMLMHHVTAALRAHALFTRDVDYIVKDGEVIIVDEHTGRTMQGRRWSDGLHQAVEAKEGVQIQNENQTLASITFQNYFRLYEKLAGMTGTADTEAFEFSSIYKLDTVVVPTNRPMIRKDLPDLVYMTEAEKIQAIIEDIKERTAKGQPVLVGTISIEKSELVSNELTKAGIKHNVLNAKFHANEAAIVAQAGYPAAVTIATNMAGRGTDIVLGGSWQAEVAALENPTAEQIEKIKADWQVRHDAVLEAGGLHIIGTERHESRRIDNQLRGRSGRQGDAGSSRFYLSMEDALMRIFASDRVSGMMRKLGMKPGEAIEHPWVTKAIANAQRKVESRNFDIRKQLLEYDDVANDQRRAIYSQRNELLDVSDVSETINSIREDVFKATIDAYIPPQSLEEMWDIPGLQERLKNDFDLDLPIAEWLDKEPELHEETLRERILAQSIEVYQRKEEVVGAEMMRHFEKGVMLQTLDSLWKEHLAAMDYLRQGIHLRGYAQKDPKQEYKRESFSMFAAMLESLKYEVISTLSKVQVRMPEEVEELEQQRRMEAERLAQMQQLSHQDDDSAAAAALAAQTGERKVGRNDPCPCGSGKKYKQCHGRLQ
# [2] = target: T1, Ubiquitin-activating enzyme e1, putative (Leishmania donovani (strain BPK282A1)) (UniProt E9BSI1); assay: Leishmania donovani Ubiquitin Activating Enzyme (LdE1); assay type: functional; conditions: 30 µM
# T1 sequence (whole entry): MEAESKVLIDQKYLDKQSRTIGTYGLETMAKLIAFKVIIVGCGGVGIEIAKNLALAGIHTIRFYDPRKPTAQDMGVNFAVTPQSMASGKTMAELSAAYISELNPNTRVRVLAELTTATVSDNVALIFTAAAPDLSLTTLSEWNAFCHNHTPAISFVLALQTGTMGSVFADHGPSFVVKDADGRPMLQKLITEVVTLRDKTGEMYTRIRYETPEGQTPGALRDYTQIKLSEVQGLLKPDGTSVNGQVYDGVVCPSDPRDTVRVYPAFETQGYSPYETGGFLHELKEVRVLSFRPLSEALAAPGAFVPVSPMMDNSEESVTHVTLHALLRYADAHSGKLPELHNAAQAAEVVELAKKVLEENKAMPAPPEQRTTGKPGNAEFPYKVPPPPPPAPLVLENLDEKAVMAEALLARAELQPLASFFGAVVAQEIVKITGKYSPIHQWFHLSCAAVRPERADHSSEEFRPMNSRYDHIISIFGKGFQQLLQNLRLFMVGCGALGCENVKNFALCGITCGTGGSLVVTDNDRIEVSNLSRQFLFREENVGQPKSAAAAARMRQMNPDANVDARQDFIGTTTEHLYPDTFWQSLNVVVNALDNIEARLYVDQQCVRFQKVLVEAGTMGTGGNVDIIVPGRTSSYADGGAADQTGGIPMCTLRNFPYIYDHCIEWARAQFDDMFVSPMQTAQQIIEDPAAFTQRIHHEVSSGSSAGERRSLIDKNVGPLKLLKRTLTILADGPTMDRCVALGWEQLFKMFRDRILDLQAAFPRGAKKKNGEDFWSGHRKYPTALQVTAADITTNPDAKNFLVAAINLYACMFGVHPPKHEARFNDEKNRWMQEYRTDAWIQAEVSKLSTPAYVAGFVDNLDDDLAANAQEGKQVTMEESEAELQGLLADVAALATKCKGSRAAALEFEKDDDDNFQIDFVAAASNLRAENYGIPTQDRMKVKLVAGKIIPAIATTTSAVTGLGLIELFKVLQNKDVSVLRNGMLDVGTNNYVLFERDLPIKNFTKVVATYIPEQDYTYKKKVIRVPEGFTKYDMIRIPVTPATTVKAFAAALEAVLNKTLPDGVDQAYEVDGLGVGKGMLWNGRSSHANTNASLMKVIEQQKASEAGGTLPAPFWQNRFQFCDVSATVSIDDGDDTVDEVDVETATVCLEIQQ
# [3] = target: AMP-activated protein kinase, AMPK (Homo sapiens) (UniProt P54646+O43741+P54619+Q9UGJ0+Q9Y478+Q13131+Q9UGI9); assay: AMP-dependent Kinase enzyme assay. An in vitro enzyme assay that detects ADP turnover that is directly proportional to AMPK activity. This uses naive AMPK that is activated during the assay with MK-8722; assay type: functional; conditions: 30 µM
# [4] = target: Sialic acid-binding Ig-like lectin 9 (Homo sapiens) (UniProt Q9Y336); assay: Hs-Siglec9 ALPHAscreen SOP 20170721; conditions: 10 µM
# Sequence of Sialic acid-binding Ig-like lectin 9 (Homo sapiens) (Q9Y336 whole entry): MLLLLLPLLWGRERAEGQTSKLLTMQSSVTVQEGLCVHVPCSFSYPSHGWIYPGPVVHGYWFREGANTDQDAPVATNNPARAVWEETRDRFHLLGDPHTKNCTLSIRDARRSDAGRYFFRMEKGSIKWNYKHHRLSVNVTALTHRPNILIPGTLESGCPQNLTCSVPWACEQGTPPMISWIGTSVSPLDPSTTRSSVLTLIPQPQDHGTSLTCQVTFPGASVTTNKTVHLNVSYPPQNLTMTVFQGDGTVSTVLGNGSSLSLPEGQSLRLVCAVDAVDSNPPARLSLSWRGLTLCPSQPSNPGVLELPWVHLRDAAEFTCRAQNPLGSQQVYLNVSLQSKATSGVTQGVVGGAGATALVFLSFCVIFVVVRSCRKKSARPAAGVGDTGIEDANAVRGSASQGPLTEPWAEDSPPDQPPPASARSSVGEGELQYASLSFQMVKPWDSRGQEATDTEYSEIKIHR
# Trypanosoma cruzi = assay: Trypanosoma cruzi phosphomannomutase and mannose-1-phosphate guanylyltransferase assay; assay type: functional; conditions: 10 µM
# [5] = target: T2, Arginase-2, mitochondrial (Homo sapiens) (UniProt P78540); assay: in vitro enzyme assay to detect the production of urea directly proportional to the activity of Arginase II; assay type: functional; conditions: 33.3 µM; note: in the data most compounds retested in dose-response had high values
# T2 sequence (whole entry): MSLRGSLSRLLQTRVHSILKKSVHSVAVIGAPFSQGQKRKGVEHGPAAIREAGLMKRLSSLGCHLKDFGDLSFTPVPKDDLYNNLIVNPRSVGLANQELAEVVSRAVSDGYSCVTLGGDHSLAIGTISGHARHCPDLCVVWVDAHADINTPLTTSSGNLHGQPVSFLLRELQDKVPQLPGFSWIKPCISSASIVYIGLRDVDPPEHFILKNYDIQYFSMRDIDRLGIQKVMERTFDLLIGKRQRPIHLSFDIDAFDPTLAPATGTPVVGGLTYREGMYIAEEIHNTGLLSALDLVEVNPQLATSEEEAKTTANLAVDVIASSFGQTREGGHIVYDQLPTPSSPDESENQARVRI
# [6] = target: T3, Proteasome subunit beta (Trypanosoma cruzi) (UniProt O96673); assay: Trypanosoma cruzi proteasome chymotrypsin-like activity (TcProtChymo) assay.; note: in the data most compounds retested in dose-response had high values; assay type: functional; conditions: 9.37 µM
# T3 sequence (whole entry): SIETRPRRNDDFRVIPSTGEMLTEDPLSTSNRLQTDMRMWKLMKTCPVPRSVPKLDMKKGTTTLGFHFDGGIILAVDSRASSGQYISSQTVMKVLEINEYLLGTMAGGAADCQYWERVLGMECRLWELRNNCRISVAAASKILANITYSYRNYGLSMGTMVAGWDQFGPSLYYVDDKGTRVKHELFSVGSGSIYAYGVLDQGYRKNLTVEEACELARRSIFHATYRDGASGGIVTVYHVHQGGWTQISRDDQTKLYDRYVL
# Homo sapiens = species: Homo sapiens; assay: To identify inhibition of the IFN signalling (Jak-Stat) pathway via expression of an eGFP reporter gene under the control of an IFN-stimulated response element (ISRE) containing MxA promoter.; assay type: functional; conditions: 30 µM
# [7] = target: T4, Tyrosyl-tRNA synthetase, putative (Trypanosoma cruzi (strain CL Brener)) (UniProt Q4DSP6); assay: Trypanosoma cruzi tyrosyl tRNA synthetase (TcYRS) _High Tyrosine SOP; assay type: functional; conditions: 30 µM; note: in the data most compounds retested in dose-response had high values
# T4 sequence (whole entry): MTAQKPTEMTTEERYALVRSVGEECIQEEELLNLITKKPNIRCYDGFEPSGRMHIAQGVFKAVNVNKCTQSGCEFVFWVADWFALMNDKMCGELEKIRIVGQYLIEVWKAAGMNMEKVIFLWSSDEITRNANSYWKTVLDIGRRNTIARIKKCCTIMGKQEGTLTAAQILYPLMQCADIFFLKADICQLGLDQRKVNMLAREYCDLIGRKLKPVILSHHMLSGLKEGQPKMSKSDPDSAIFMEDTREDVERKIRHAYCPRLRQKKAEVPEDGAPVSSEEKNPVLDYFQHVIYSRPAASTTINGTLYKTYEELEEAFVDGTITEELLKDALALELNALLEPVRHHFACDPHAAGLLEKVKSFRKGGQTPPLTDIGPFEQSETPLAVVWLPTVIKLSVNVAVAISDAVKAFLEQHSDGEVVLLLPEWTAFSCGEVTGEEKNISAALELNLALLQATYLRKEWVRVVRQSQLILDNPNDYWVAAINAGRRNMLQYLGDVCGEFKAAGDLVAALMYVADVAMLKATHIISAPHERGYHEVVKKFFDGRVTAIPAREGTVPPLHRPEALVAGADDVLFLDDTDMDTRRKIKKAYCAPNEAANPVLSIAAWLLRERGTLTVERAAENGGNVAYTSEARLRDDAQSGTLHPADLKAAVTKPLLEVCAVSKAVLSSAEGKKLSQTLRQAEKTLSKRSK
# [8] = target: T4, Tyrosyl-tRNA synthetase, putative (Trypanosoma cruzi (strain CL Brener)); assay: Trypanosoma cruzi tyrosyl tRNA synthetase (TcYRS) SOP; assay type: functional; conditions: 30 µM
# [9] = target: Chromo domain-containing protein 1 (Saccharomyces cerevisiae (strain ATCC 204508 / S288c) (Baker's yeast)) (UniProt P32657); assay: ScCHD-1 Enzyme Inhibition Assay; assay type: functional; conditions: 30 µM; note: in the data most compounds retested in dose-response had high values
# Sequence of Chromo domain-containing protein 1 (Saccharomyces cerevisiae (strain ATCC 204508 / S288c) (Baker's yeast)) (P32657 whole entry, the tested form may be a part): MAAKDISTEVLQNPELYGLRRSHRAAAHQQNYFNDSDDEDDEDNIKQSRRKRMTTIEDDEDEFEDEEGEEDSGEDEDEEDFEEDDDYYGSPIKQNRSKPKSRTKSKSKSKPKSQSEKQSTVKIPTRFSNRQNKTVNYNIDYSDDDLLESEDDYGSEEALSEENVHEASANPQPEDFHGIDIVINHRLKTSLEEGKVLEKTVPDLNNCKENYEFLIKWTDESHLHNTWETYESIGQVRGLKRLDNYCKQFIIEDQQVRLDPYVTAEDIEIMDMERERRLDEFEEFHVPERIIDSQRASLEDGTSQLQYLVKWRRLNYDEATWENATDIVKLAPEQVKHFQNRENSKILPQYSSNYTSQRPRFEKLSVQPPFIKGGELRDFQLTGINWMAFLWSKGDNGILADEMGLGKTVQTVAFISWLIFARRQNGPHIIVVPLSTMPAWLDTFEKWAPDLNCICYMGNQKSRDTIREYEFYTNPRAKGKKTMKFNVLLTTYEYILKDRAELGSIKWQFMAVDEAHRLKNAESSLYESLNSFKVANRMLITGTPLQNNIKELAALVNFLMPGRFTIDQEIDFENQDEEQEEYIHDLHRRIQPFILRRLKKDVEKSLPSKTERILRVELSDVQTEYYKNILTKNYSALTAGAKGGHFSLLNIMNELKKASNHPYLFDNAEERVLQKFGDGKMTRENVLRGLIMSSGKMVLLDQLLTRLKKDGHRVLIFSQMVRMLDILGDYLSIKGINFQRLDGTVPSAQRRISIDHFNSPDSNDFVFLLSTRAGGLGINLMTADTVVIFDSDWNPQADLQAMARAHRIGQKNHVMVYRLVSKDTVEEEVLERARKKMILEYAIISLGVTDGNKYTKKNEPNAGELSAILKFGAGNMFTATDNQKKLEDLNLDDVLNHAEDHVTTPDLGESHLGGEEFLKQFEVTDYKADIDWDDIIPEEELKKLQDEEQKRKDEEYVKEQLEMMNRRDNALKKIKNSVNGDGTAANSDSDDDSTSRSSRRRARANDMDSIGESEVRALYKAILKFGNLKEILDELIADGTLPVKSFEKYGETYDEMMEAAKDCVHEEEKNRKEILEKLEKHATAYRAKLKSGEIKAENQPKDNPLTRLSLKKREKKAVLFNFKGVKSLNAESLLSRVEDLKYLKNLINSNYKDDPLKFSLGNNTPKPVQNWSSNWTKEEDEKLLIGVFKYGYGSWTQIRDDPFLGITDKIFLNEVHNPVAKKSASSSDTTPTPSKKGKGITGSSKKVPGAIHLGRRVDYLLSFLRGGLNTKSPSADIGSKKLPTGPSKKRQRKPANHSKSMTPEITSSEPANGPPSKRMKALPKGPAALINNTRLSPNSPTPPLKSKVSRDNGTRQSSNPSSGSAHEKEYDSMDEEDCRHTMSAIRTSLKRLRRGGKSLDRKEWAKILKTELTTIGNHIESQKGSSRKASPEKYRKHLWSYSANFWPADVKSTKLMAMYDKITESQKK
SMILES,Percent Effect [1] [%],Percent Effect [2] [%],Percent Effect [3] [%],Percent Effect [4] [%],Percent Effect (Trypanosoma cruzi) [%],Percent Effect [5] [%],Percent Effect [6] [%],Percent Effect (Homo sapiens) [%],Percent Effect [7] [%],Percent Effect [8] [%],Percent Effect [9] [%]
COCCn1nc(C(=O)N2CCCC2c2cccc(F)c2)ccc1=O (stereo not given),-0.858,5.41,-0.552,11.3,2.9,10,8.1,-4.91,-0.529,-2.44,-0.976
CC1CCN(S(=O)(=O)NCC2CCOc3ccccc3C2)CC1 (stereo not given),-7.79,2.6,4.04,4.95,-2.46,-8.28,6.16,23.1,0,3.7,-0.0656
CCc1cc(=O)[nH]c2nnc(SCC(=O)OC)n12,0.274,16.4,-5.37,-14.2,3.72,18.2,15.6,-0.951,6.45,17.5,-6.44
CC1CCCCN1c1nc2c(c(=O)[nH]1)CCN(Cc1cccnc1)C2 (stereo not given),-3.13,12.2,6.19,3.8,0.79,2.09,9.36,2.99,3.23,14.3,-18.2
CC(C)c1cc(C(=O)N2CCN(Cc3ccsc3)CC2)n[nH]1,-2.94,13.5,-2.35,15,5.57,18.1,12.1,28,4.3,18.5,-3.72
CC(C)(C)c1n[nH]c(C2CN(C(=O)c3cc(C4CC4)on3)CCO2)n1 (stereo not given),-2.82,7.89,1.22,-5.79,5.55,-8.28,-4.7,0.97,1.06,5.2,-10.8
Cc1nc(CN2C(=O)C[C@@H]3[C@@H]2CCN3C(=O)C2CCOCC2)cs1,-0.279,8.22,-5.72,3.96,4.17,-5.19,8.82,-4.21,1.04,-3.7,-3.04
CSCC(CCO)NC(=O)Nc1cccc(Br)c1 (stereo not given),-3.42,2.74,8.84,-3.56,-3.53,3.18,17.2,6.61,0,2.5,-2.08
CCCc1nc(CN2CCN(Cc3noc(CCC)n3)CC2)no1,-5.83,13.9,-4.71,0.206,-0.718,-8.39,10.5,7.72,11.5,17.7,-33.6
CS(=O)(=O)NCC(=O)NC1CCc2nccn2C1 (stereo not given),0.138,5.33,-3.96,-2.36,-7.69,1.56,12.7,2.1,4.92,8.64,-13.2
